Counter-ions that a name gives are not always drawn.

This assay deals with Danio rerio larvae (5 dpf). The assay can be described thus: optomotor response to fast red moving lines, difference vs DMSO (percentage points (treated minus DMSO)); higher = more of the behaviour than the DMSO vehicle control. Particulars: 10 µM; exposure time: 3 h pre-incubation + 3 h imaging. Here is the method: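 5-dpf wild-type zebrafish larvae were imaged in 96-well plates. They were treated with 190 Tocris FDA-approved drugs at 10 µM (1 µl/ml DMSO) for 3 h before and 3 h during imaging at 28.5 °C, 48 larvae per drug. Automated image analysis gave % time moving and optomotor responses. Values are drug group mean minus DMSO vehicle mean (n=844), in percentage points, for 10 behaviours.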
With `C=CCN1C[C@H](C(=O)N(CCCN(C)C)C(=O)NCC)C[C@@H]2c3cccc4[nH]cc(c34)C[C@H]21` [Cabergoline], the optomotor response is -23.2.
The figure for `CN1C[C@H](C(=O)N[C@]2(C)O[C@@]3(O)[C@@H]4CCCN4C(=O)[C@H](Cc4ccccc4)N3C2=O)C[C@@H]2c3cccc4[nH]cc(c34)C[C@H]21` [Dihydroergotamine mesylate] is 2.2.
In the case of `CC[C@@H](C(N)=O)N1CCCC1=O` [Levetiracetam] it was -4.73.
In the case of `COc1cc2c(cc1OC)C1CC(=O)C(CC(C)C)CN1CC2` (stereo unspecified) [Tetrabenazine] it was -22.5.
As for `COc1ccc(C(CN(C)C)C2(O)CCCCC2)cc1` (stereo unspecified) [Venlafaxine hydrochloride], the optomotor response amounted to 7.81.
As for `N[C@@H]1C[C@H]1c1ccccc1` [Tranylcypromine hydrochloride], the optomotor response came to 11.9.
In the case of `O=c1[nH]c2ccccc2n1C1CCN(CCCC(c2ccc(F)cc2)c2ccc(F)cc2)CC1` [Pimozide] it was -34.3; in that of `C=C1C[C@@H]2[C@H](CC[C@]3(C)C(=O)CC[C@@H]23)[C@@]2(C)C=CC(=O)C=C12` [Exemestane], 5.64.
In the case of `CC(C)C[C@H]1C(=O)N2CCC[C@H]2[C@]2(O)O[C@](NC(=O)[C@@H]3C=C4c5cccc6[nH]c(Br)c(c56)C[C@H]4N(C)C3)(C(C)C)C(=O)N12` [Bromocriptine mesylate] it was -41.6; in that of `CC(O)(CS(=O)(=O)c1ccc(F)cc1)C(=O)Nc1ccc(C#N)c(C(F)(F)F)c1` (stereo unspecified) [Bicalutamide], -2.63; in that of `CCN(C)C(=O)Oc1cccc([C@H](C)N(C)C)c1` [Rivastigmine tartrate], -8.58.

For the origin of these results see the supplement of paper PMC9023506.
